Shiga toxin inh = Shiga toxin inhibition. Vero cells, Shiga toxin protein synthesis inhibition reporter. inhibition, % at 38.7 µM. actives 9.2% (n = 290,000). AID 2315; in the data active = inhibition mostly above about 28%, no sharp cut-off; inactive = mostly below about 43%; note: 0% is about no effect
CHX counter = affects cycloheximide protein synthesis inhibition readout, counter-screen | cell reporter, cycloheximide protein synthesis inhibition counterscreen | max response, % | actives 12% (n = 300,000); in the data active = max response mostly above about 13%, no sharp cut-off; inactive = mostly below about 14%; note: read at 38.3 µM for the half of the compounds with a filed dose; 0% is about no effect
NS1 inh = blocks influenza NS1 protein function; Potency, µM (top dose mostly 46.1 µM), for the others: at the highest dose activity, positive = more growth; actives 0.4% (n = 270,000); AID 2326; note: potency is the fitted concentration of half-maximal effect; actives are rising curves; nearly all actives have a fitted effect of over 50% in size
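Read-out: OD600 growth recovery of NS1-expressing budding yeast. Cells grown overnight at 30C in -URA glucose medium, washed, resuspended and diluted 1:100 in 2% galactose assay medium, pH 6.0. Same strain lacking NS1 served as positive control.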
SARS PLpro yeast = SARS-CoV PLP inhibition in yeast; S. cerevisiae expressing SARS-CoV PLpro, growth rescue; Potency, µM (series often up to 32.9 µM), for inactives: at the highest dose activity, positive = growth rescue, usual class: activators; actives 0.19% (n = 330,000); AID 485353; note: potency is the fitted concentration of half-maximal effect; 0% is about no effect; nearly all actives have a fitted effect of over 55% in size
* hit, by the source's call; ? = inconclusive; . = no result given. The list is not random: actives were taken first. Their share in the collection is about 12%. Unless noted, calls come from the whole dose curve.

SMILES	Shiga toxin inh	CHX counter	NS1 inh	SARS PLpro yeast
O=C(O)C1C2C=CC(O2)C1C(=O)Nc1ccc2c(c1)OCCO2 (centres undefined)	132*	75*	7%	-12%
CCn1ncc(/C=N\NC(=O)Cc2ccc([N+](=O)[O-])cc2)c1C	2	-2	9%	-6%
COc1cc(/C=C/c2cc(C(=O)O)c3ccccc3n2)ccc1OC(F)F	12	1	6%	0%
Cc1ccc(C(=O)Nc2ccncc2)cc1[N+](=O)[O-]	-7	-3	-36%	-4%
O=C(NCCc1ccc(Cl)cc1)c1ccc(S(=O)(=O)N2CCCC2)cc1	.	.	.	5%
COC(=O)C1C(=O)c2c([nH]c(C(=O)OC3CCCC3)c2C)CC1C (centres undefined)	49	47*	-4%	.
COc1ccc(NC(=O)c2cc(C)n(Cc3cccs3)c2C)cc1	82*	62*	-6%	-2%
CCCC(=O)N1CCN(c2ccc(NC(=O)c3ccc(Br)o3)cc2)CC1	18	5	-8%	-1%
N#CCCCSc1ncccc1-c1nc2ccccc2[nH]1	74	28*	-11%	6%
O=C(Nc1ccccc1)C1=C(O)CC(c2ccc(Cl)cc2)N2CCN=C12 (centres undefined)	23	22	13%	-30%
CCn1nnc(NC(=O)c2ccc(Br)o2)n1	27	4	5%	-23%
CCOc1ccccc1NC(=O)CSc1nnc(CNC(=O)c2cc(OC)c(OC)c(OC)c2)o1	11	5	9%	2%
N/C(Cc1ccc([N+](=O)[O-])cc1)=N\OC(=O)c1ccccc1F	38*	18*	-3%	-1%
Cc1cccc(NC(=O)CS(=O)CC(=O)Nc2cnc3ccccc3c2)c1C (centres undefined)	-18	6	-12%	-6%
O=C(Nc1cccc(Cl)c1)OCc1cnc(Cl)s1	31	14*	-21%	-20%
CCOC(=O)C1=C(C)NC(C)=C(C(=O)OCC)C1C(=O)OCC(=O)NCc1ccccc1OC	.	.	.	5%
O=C(CCCN1C(=O)CCC1=O)Nc1ccc2c(c1)OCO2	53*	11	1%	0%
COc1cc(/C=N/NC(=O)c2cccc([N+](=O)[O-])c2)ccc1OCc1ccc(C)cc1	62*	22*	5%	2%
O=C(Nc1ccc(F)cc1)NC1CCN(Cc2ccccc2)CC1	4	-4	1%	0%
O=C(c1cc2cc(F)ccc2[nH]1)N1CCC2(CC1)OCCO2	50*	30*	6%	-13%
COc1ccc(C(=O)Nc2ccccn2)cc1	9	-4	8%	4%
S=C(N/N=C/c1ccc(Cl)c(Cl)c1)Nc1ccccc1Cl	30	23*	.	0%
CC(=O)Nc1nc2ccccc2n1CCN1CCOCC1	9	-3	-6%	-6%
Nc1c(-c2ccc(Cl)cc2)cnn1-c1cccc([N+](=O)[O-])c1	87*	19*	1%	1%
C/C(=N\NC(=O)C1CC1)c1ccc(NC(=O)c2ccc(Br)o2)cc1	55*	24*	-7%	-1%
SMILES	Shiga toxin inh	CHX counter	NS1 inh	SARS PLpro yeast
CCCSc1nsc(NC(=O)Nc2ccc(F)cc2F)n1	36*	23*	-56%	-3%
CNS(=O)(=O)c1cccc(C(=O)OCC(=O)c2cc(C)n(-c3ccc4c(c3)OCO4)c2C)c1	28	36*	?	1%
Cc1ccc(C(=O)Nc2ccccc2C(=O)N2CCCC(C)C2)cc1 (centres undefined)	-9	1	-7%	.
CS(=O)(=O)N1CCN(c2ccc(NC(=O)C(c3ccccc3)c3ccccc3)cc2)CC1	-2	-4	14%	2%
O=C(CCC(=O)c1ccc(F)cc1)Nc1ccccc1Cl	36*	17	-4%	-5%
Cc1ccc(/C=C/C(=O)Nc2ccccc2C(N)=O)cc1	63*	46*	2%	-20%
CCOC(=O)c1c(C)[nH]c(C(=O)COC(=O)CCSc2ccccc2)c1C	60*	46*	-8%	-6%
O=C(Cn1cc2c(n1)CCCC2)N1CCc2ccccc21	12	-2	5%	-26%
Cc1cccc(C)c1NC(=O)CN(C)C(=O)/C=C/c1cccs1	-3	0	16%	2%
CCOc1ccc2nc(NC(=O)Nc3ccccc3)sc2c1	89	22*	-11%	-6%
O=C(O)Cc1sc(Nc2cccc3ccccc23)nc1-c1ccc(Cl)cc1	18	20*	5%	-2%
CC1CC(C)(C)NC(=S)N1CCC(=O)NCCc1ccc(Cl)cc1 (centres undefined)	-15	-3	.	-3%
O=C(Nc1ccc2nc3n(c(=O)c2c1)CCCCC3)c1ccccc1[N+](=O)[O-]	16	16	-10%	-3%
Cc1ccc(-c2csc(N/N=C/C=C/c3ccccc3)n2)cc1	49	16*	?	?
Cc1cc(C(=O)Nc2cccc3ccccc23)co1	28	14*	-20%	-3%
COC(=O)c1ccccc1NC(=O)C1=CC(c2cccs2)=NS(=O)(=O)N1C	-1	2	12%	2%
CC1(C)OC(c2ccccc2)=C/C(=C/C=Nc2ccccc2)O1	35*	16*	-10%	5%
